In the supplement of paper PMC13380429:

Tested on: Vero E6 infected with SARS-CoV-2
Test: inhibition of SARS-CoV-2 cytopathic effect; higher = more antiviral protection, active = above 15
Details: 48 h

Measured: inhibition of SARS-CoV-2 cytopathic effect

COc1nccc(-c2c(-c3ccc(F)cc3)ncn2[C@H]2CC[C@H](O)CC2)n1
inactive: 1 nM 5.42% | 8.33 nM 6.4% | 100 nM 3.88% | 833.33 nM 2.66% | 10000 nM 7.7%

Nc1ncnc2c1ncn2[C@@H]1O[C@H](COP(=O)(O)OP(=O)(O)OP(=O)(O)O)[C@@H](O)[C@H]1O
inactive: 1 nM -0.89% | 8.33 nM -1.33% | 100 nM -0.6% | 833.33 nM 2.57% | 10000 nM 2.48%

Oc1ccc(Nc2nc(-c3ccc(Cl)cc3)cs2)cc1
inactive: 1 nM 0.33% | 8.33 nM 0.67% | 100 nM 2.65% | 833.33 nM 1.03% | 10000 nM 3.81%

CC(C)c1nc(CN(C)C(=O)N[C@H](C(=O)N[C@@H](Cc2ccccc2)C[C@H](O)[C@H](Cc2ccccc2)NC(=O)OCc2cncs2)C(C)C)cs1 [ritonavir]
inactive: 1 nM 0.04% | 8.33 nM 0.25% | 100 nM -0.08% | 833.33 nM 3.37% | 10000 nM 0.85%

CCn1cc(C(=O)O)c(=O)c2cc(F)c(N3CCNCC3)nc21 [enoxacin]
inactive: 1 nM 4.58% | 8.33 nM 2.38% | 100 nM 0.25% | 833.33 nM -2.16% | 10000 nM 0.56%

CCc1cccc(CC)c1NC(=O)c1nn(C)c2c1CCc1cnc(Nc3ccc(C(=O)NC4CCN(C)CC4)cc3OC(F)(F)F)nc1-2
inactive: 1 nM 1.19% | 8.33 nM 3.71% | 100 nM 1.53% | 833.33 nM 0.13% | 10000 nM 5.39%

CC(C)C(=O)OC[C@H]1O[C@@H](n2ccc(N)nc2=O)[C@](C)(F)[C@@H]1OC(=O)C(C)C [mericitabine]
inactive: 1 nM -0.35% | 8.33 nM -2.22% | 100 nM 2.05% | 833.33 nM -0.85% | 10000 nM 1.88%

COc1cc2c(cc1OC)C(=O)C(CC1CCN(Cc3ccccc3)CC1)C2 (stereo not given) [donepezil]
inactive: 1 nM -2.44% | 8.33 nM -3.45% | 100 nM -1.84% | 833.33 nM -1.28% | 10000 nM -8.45%

O=C1c2cc(Cl)ccc2OC2CCON12 (stereo not given) [seclazone]
inactive: 1 nM -0.24% | 8.33 nM 1.68% | 100 nM 1.79% | 833.33 nM 0.75% | 10000 nM 1.99%

COc1ccc(CNC(=O)c2cc(-c3cncc(C)c3)ncc2-c2nccs2)nc1OC
inactive: 1 nM 1.93% | 8.33 nM 4.06% | 100 nM 1.64% | 833.33 nM -9.94% | 10000 nM 3.12%

c1ccc(C(NCc2cccnc2)(c2ccccc2)c2ccccc2)cc1
inactive: 1 nM 1.69% | 8.33 nM 4.02% | 100 nM 1% | 833.33 nM 1.58% | 10000 nM 2.26%

CCN(CC)Cc1nccn1-c1ccc([N+](=O)[O-])cc1C(=O)c1ccccc1Cl [nizofenone]
inactive: 1 nM -1.17% | 8.33 nM 0.76% | 100 nM -0.2% | 833.33 nM 0.15% | 10000 nM 1.83%

CC1(C)OC(=O)C(OCC2CC2)=C1c1ccc(S(C)(=O)=O)cc1 [firocoxib]
inactive: 1 nM -1.63% | 8.33 nM -1.5% | 100 nM 0.34% | 833.33 nM 0.04% | 10000 nM -1.02%

C[C@@H](O)[C@H](N)C(=O)N1CCC[C@H]1C(=O)N1CCC[C@H]1C(=O)N[C@H](C(N)=O)[C@@H](C)O [rapastinel]
inactive: 1 nM -2.84% | 8.33 nM -5.74% | 100 nM 0.55% | 833.33 nM -1.01% | 10000 nM -0.06%

C[C@@H](N)Cc1c[nH]c2ccc(O)cc12 [alpha-methylserotonin]
inactive: 1 nM -0.1% | 8.33 nM -1.31% | 100 nM -1.23% | 833.33 nM -0.05% | 10000 nM -3.72%

CCc1ccc(/C=C/C(=O)Nc2ccc(C(C)=O)cc2)o1 [heclin]
inactive: 1 nM -2.06% | 8.33 nM -1.28% | 100 nM -7.85% | 833.33 nM -6.86% | 10000 nM -5.66%

CCN(CC)CCCCNc1ncc2cc(-c3cc(OC)cc(OC)c3)c(NC(=O)NC(C)(C)C)nc2n1
inactive: 1 nM -0.74% | 8.33 nM 1.53% | 100 nM -0.45% | 833.33 nM -4.96%
active: 10000 nM 45.1%

Oc1cc(O)cc(/C=C/c2ccc(O)c(O)c2)c1 [piceatannol]
inactive: 1 nM 2.41% | 8.33 nM -0.84% | 100 nM -0.97% | 833.33 nM 0.83% | 10000 nM 2.32%

O=C(Nc1cccnn1)N1CCC(=Cc2cccc(Oc3ccc(C(F)(F)F)cn3)c2)CC1
inactive: 1 nM 0.89% | 8.33 nM 1.24% | 100 nM -0.76% | 833.33 nM -0.98% | 10000 nM -3.19%
